From PubChem BioAssay come the findings set out here.

Molecules are shown by their SMILES. Active and inactive are the calls of the source.

Test [1] in a line: binders of probe aFSTL3 on microarray, primary screen, stem cell growth factor project, biochemical, small-molecule microarray, fluorescence 635/667 (AID 1064).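 Further: measures binding of the biotinylated anti-FSTL3 antibody to printed compounds.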 The following applies: higher = more signal.
Test [2] can be described thus: binders from COS7 lysate, DM2A8 probe, primary screen, torsin A project, cell lysate, small-molecule microarray, fluorescence 635/667 (AID 1065). To be noted: higher = more signal, COS7 lysate expressing mutant human TOR1A.
Test [3] in a line: binders of probe aFGF2 on microarray, primary screen, stem cell growth factor project, biochemical, small-molecule microarray, fluorescence 635/667 (AID 1067).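 Further: measures binding of biotinylated aFGF2 protein to printed compounds on slides; z-score merges feature fluorescence and signal-to-noise across triplicate slides.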 The following applies: higher = more signal.
Test [4] is described as follows: binders of probe aFGF10 on microarray, primary screen, stem cell growth factor project, biochemical, small-molecule microarray, fluorescence 635/667 (AID 1071).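 Further: score merges 667 nm spot intensity and signal to noise from triplicate slides.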 To be noted: higher = more signal.
The target in test [5] is Neurogenic locus notch homolog protein 2 (Homo sapiens) (UniProt Q04721). Kind of test: Notch2 binders on small-molecule microarrays, primary screen, biochemical, small-molecule microarray, 635 nm fluorescence, stem cell growth factors (AID 1073). The following applies: Notch2 binding, higher = more signal.
Sequence of Neurogenic locus notch homolog protein 2 (Homo sapiens) (Q04721 whole entry, looked up, canonical isoform): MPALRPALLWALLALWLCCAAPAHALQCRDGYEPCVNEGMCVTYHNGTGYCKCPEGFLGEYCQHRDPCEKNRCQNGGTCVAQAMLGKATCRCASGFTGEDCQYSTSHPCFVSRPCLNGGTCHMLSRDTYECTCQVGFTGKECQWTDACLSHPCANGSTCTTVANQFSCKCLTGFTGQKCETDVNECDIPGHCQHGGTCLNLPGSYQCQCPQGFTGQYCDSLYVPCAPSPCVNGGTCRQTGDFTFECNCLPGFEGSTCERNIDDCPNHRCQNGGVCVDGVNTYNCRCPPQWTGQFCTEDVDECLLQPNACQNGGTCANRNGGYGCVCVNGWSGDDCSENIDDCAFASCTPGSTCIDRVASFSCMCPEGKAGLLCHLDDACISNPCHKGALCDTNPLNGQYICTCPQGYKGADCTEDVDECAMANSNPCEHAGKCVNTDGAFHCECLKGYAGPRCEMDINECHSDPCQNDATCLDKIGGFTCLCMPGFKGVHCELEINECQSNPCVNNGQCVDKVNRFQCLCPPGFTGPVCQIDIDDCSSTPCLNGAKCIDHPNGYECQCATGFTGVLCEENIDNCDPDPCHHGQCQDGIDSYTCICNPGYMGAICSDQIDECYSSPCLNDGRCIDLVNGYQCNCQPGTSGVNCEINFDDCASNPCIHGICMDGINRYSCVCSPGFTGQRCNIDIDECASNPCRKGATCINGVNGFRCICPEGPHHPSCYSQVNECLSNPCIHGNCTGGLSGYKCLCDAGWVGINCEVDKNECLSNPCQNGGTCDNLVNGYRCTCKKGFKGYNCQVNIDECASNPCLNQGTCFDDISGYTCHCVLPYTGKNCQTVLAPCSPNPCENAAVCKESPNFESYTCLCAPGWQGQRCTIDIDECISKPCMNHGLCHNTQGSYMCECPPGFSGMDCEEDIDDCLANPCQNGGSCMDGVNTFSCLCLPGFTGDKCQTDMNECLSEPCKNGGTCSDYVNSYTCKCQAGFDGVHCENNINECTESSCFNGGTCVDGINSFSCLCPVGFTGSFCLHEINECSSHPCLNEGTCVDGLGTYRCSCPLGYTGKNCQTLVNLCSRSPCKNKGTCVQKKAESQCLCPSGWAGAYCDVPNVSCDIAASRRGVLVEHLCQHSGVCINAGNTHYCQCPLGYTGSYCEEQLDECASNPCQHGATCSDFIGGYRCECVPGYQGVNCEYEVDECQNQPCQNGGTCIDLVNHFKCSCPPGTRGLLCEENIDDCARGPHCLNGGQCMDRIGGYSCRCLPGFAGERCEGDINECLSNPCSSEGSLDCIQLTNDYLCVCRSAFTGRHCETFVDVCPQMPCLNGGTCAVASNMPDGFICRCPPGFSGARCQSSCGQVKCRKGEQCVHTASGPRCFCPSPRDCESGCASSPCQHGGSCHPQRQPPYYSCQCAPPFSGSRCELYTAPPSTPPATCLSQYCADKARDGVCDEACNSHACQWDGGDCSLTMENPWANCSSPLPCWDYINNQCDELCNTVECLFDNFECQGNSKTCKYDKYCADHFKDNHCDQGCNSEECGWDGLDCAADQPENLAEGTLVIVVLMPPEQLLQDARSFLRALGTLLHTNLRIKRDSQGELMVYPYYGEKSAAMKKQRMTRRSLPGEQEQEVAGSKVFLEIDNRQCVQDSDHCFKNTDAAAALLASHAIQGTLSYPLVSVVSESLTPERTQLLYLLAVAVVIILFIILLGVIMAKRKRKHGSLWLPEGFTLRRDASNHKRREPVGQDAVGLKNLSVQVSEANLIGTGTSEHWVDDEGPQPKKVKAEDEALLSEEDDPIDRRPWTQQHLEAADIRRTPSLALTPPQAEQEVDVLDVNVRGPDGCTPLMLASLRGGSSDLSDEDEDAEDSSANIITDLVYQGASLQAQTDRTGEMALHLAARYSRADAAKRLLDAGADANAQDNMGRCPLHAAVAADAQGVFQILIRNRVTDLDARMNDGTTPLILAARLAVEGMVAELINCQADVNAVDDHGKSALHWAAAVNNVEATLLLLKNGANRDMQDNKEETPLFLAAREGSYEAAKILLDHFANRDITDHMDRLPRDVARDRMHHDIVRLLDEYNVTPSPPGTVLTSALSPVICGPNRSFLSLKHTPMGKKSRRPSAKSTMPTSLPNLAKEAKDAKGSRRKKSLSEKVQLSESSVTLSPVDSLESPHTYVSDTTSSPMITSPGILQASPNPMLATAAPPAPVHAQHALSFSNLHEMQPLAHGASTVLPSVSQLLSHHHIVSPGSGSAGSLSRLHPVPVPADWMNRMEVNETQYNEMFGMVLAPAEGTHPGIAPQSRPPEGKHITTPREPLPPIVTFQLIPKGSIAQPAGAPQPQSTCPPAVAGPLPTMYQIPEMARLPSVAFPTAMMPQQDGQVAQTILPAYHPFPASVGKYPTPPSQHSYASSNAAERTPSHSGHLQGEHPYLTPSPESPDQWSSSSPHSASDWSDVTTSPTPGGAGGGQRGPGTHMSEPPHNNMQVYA
The target in test [6] is Pro-neuregulin-1, membrane-bound isoform (Homo sapiens) (UniProt Q02297). As to the kind of experiment: NRG1 binders on small-molecule microarrays, primary screen, psychiatric disease protein project, biochemical, small-molecule microarray, fluorescence 635/667 (AID 1075).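 Further: score combines 667 nm spot fluorescence with signal to noise.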 To be noted: NRG1 binding, 635 nm fluorescence, higher = more signal.
Sequence of Pro-neuregulin-1, membrane-bound isoform (Homo sapiens) (Q02297 whole entry, looked up, the tested form may be a part, canonical isoform): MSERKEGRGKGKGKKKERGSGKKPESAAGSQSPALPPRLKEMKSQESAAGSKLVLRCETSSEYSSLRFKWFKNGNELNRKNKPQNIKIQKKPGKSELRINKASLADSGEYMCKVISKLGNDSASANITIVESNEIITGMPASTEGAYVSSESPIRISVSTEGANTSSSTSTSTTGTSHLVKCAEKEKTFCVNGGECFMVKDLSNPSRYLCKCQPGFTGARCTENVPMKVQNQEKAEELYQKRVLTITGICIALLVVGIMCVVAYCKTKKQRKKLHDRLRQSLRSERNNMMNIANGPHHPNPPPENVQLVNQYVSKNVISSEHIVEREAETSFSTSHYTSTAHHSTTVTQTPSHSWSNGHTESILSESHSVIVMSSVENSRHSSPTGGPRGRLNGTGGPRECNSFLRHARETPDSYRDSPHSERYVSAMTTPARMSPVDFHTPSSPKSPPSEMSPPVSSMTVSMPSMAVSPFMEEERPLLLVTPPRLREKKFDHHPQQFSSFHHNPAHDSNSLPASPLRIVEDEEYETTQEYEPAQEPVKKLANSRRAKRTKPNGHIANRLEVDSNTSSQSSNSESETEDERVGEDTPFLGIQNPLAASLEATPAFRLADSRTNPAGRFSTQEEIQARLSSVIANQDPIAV
For test [7], the system named is Neuregulin-1 EGF-like domain. Kind of test: binders of neuregulin-1 EGF-like domain, primary screen, biochemical, small-molecule microarray, 635 nm fluorescence (AID 1081).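 Further: binding of the protein to compounds printed on small-molecule microarray slides.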 The following applies: small-molecule microarray binding, higher = more signal.
Test [8] in a line: FRG1 promoter luciferase signal modulators, primary screen, FRG1 inhibition for FSHD, cell-based, C2C12 myotubes, firefly/Renilla luciferase, luminescence (AID 1084). The following applies: higher = more signal, called active from +8 up or from −8 down.
The nature of test [9]: binders of probe aFST on microarray, primary screen, stem cell growth factor project, biochemical, small-molecule microarray, fluorescence 635/667 (AID 1086).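 Further: score merges 667 nm fluorescence with signal-to-noise of each printed compound spot.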 The following applies: higher = more signal.
Test [10] is described as follows: binders of probe aHhip on microarray, primary screen, stem cell growth factor project, biochemical, small-molecule microarray, fluorescence 635/667 (AID 1087).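 Further: score merges spot fluorescence at 667nm with spot signal to noise ratio.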 The following applies: higher = more signal.
For test [11], the system named is PRMT1 (protein arginine N-methyltransferase 1). As to the kind of experiment: PRMT1 binders on small-molecule microarrays, primary screen, biochemical, small-molecule microarray, 635 nm fluorescence (AID 1088).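 Further: binding of Prmt1 protein to compounds spotted on small-molecule microarray slides.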 To be noted: small-molecule microarray binding, higher = more signal.
A short description of test [12]: yeast growth modulation, basal conditions, primary screen, YJM789 clinical isolate, OD600, 24 h (AID 1089).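 Further: growth of clinical yeast isolate S. cerevisiae YJM 789 seeded 1000 cells per well; test concentration not given here.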 To be noted: S. cerevisiae YJM789 growth, higher = more signal, called active from +8 up or from −8 down.
Test [13] can be described thus: fission yeast growth modulation, primary screen, strain 972, OD600, 24 h, no modulator (AID 1090).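 Further: basal condition with compound alone and no growth modifier present; test concentration not given here.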 To be noted: S. pombe 972 growth, higher = more signal, called active from +8 up or from −8 down.
A short description of test [14]: S. cerevisiae growth modulation with rapamycin, primary screen, strain BY4716, OD600, 96 h (AID 1091). Further: test concentration not given here. To be noted: higher = more signal, called active from +8 up or from −8 down.
Test [15] addresses Torsin-1A-interacting protein 2 (Homo sapiens) (UniProt Q8NFQ8). As to the kind of experiment: LULL1 binders on small-molecule microarray, primary screen, cell lysate, human LULL1 lysate, 635/667 nm fluorescence (AID 1092).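 Further: probe is lysate of COS7 cells overexpressing human LULL1; score merges per-feature 667 nm fluorescence with signal-to-noise.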 To be noted: hLULL1 lysate binding, 635 nm fluorescence, higher = more signal.
A short description of test [16]: E. coli growth modulation, two-sided OD650, primary screen, E. coli filamentation project, strain DRC41, 24 h (AID 1093).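 Further: MC1000 strain lacking acrAB efflux and sulA so SOS filamentation is blocked; test concentration not given here.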 The following applies: OD650, 24 h, higher = more signal, called active from +8 up or from −8 down.
Test [17] in a line: small-molecule microarray binders of probe aLefty2, primary screen, biochemical, biotinylated probe, 635/667 nm fluorescence (AID 1094).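 Further: score merges spot fluorescence near 667 nm with spot signal-to-noise ratio.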 The following applies: higher = more signal.
For test [18], the system named is Noggin (protein binding on small-molecule microarray). As to the kind of experiment: Noggin binders on small-molecule microarray, primary screen, biochemical, 635/667 nm fluorescence (AID 1095).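 Further: score merges 667 nm feature fluorescence with signal to noise over triplicate slides.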 The following applies: 635 nm fluorescence, higher = more signal.
The target in test [19] is Neurogenic locus notch homolog protein 3 (Homo sapiens) (UniProt Q9UM47). Kind of test: NOTCH3 binders on small-molecule microarray, primary screen, biochemical, 635/667 nm fluorescence (AID 1096). The following applies: NOTCH3 binding, 635 nm fluorescence, higher = more signal.
Test [20] is described as follows: small-molecule microarray binders of probe aEGFR, primary screen, biochemical, biotinylated probe, 635/667 nm fluorescence (AID 1097).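 Further: probe is a biotinylated anti-EGFR antibody binding compounds printed on slides; score combines fluorescence near 667 nm and signal to noise of each spot.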 To be noted: higher = more signal.

Sequence of Torsin-1A-interacting protein 2 (Homo sapiens) (Q8NFQ8 whole entry, looked up): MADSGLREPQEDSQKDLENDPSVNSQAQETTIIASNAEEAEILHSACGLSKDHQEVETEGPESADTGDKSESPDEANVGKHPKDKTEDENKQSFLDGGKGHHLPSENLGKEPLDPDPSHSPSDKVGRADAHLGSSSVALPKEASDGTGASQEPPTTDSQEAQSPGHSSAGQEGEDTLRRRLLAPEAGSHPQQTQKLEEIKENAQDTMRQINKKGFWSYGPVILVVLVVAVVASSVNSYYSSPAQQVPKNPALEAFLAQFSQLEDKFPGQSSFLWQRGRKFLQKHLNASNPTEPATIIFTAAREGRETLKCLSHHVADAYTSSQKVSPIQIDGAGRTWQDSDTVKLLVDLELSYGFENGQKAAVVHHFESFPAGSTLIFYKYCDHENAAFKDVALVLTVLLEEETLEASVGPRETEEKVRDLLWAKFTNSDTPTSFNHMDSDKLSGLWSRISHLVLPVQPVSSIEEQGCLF

Regarding `Cc1ccc(C(C)CC(O)C2C=CC3C(=O)N(Cc4ccccc4)C(=O)C3N2n2cnnc2)o1` (stereo not given), the composite z-score in [1] is 1.67; in test [2], 0.46; in [3], 0.522; in test [4], 0.703; in test [5], 1.29; in test [6], 0.907. For the same molecule, the composite z-score in [7] stood at 1.44; in test [9] it was 2.16; in [10] it was 0.488; in test [11], 1.49; in test [15], 2.51; in [17], 1.1. Besides, the composite z-score in [18] worked out at 0.0433; in test [19], 1.09; in test [20] it was 0.778. The z-score in test [8] was 0.386 (inactive); in [12], -3.19 (inactive); in test [13] it was -2.84 (inactive); in test [14], -0.829 (inactive); in test [16], -1.56 (inactive).

As to `COc1ccc([Si](C)(C)[C@H]2[C@H](CCO)O[C@@]3(C(=O)N(Cc4cccc(N5CCOC5=O)c4)c4ccccc43)[C@@H]2C)cc1`, the composite z-score in test [1] is -0.167; in test [2], -0.16; in test [3] it was -0.034; in [4] it was 0.674; in test [5] it was 0.849; in test [6] it was 0.843. The composite z-score in [7] was 0.783; in [9] it was -0.292; in test [10], 0.0373; in test [11], 1.39; in test [15] it was 2.39; in [17], 0.514. For the same molecule, the composite z-score in test [18] is 0.459; in [19], 1.14; in [20], -0.0973. Further, the z-score was -2.15 (inactive) in test [8]; 2.81 (inactive) in test [12]; -0.406 (inactive) in test [13]; 34 (active) in test [14]; 0.228 (inactive) in test [16].

For `CCOC(=O)C1=CC[C@@H](c2cccc(Br)c2)N(S(=O)(=O)c2ccc(C)cc2)[C@H]1c1ccc([N+](=O)[O-])cc1`, the composite z-score in test [1] is -0.508; in test [2], 2.18; in [3] it was -0.0535; in test [4], 0.928; in [5] it was 1.52; in test [6], 0.674. For the same molecule, the composite z-score in [7] was 1.11; in [9], 0.339; in test [10], 0.305; in [11], 1.53; in test [15] it was 2.96; in test [17], -0.0615. In addition, the results for the composite z-score in [18], in test [19] and in test [20] were 0.496, 1.15 and 0.254, respectively. Further, the z-score was -1.74 (inactive) in test [8]; -0.412 (inactive) in test [12]; -5.06 (inactive) in [13]; 3.93 (inactive) in [14]; -0.3 (inactive) in [16].

Turning to `C=C[C@H](C)[C@H](OC(=O)Nc1ccc(SC)cc1)c1ccc(O)c2ccccc12`, the composite z-score in test [1] is -0.0571; in test [2] it was -0.0235; in test [3], 0.0243; in test [4] it was -0.624; in test [5], -0.718; in [6] it was 0.583. For the same molecule, the composite z-score is 1.05 in test [7]; -0.744 in [9]; -0.268 in test [10]; 0.214 in test [11]; 0.803 in test [15]; -0.125 in test [17]. In addition, the composite z-score in test [18] is 0.174; in [19], -0.673; in test [20] it was -0.305. Also, the z-score in test [8] was 2.77 (inactive); in test [12], -21.7 (active); in test [13], -20.8 (active); in test [14], -2.22 (inactive); in test [16], 0.949 (inactive).

As for `COC(=O)[C@@]1(Cc2ccc(F)cc2)[C@H]2c3cc(C(=O)N4CCCC4)n(Cc4ccccc4)c3C[C@H]2CN1C(=O)c1ccccc1`, the composite z-score in test [1] was 0.106; in [2] it was -0.663; in test [3], 0.0451; in test [4] it was 0.19; in [5], 1.56; in test [6], 1.83. Also, the composite z-score is 1.12 in test [7]; 1.23 in test [9]; 0.0578 in test [10]; -0.101 in test [11]; 3.22 in test [15]; 0.391 in test [17]. In addition, the composite z-score was -0.486 in test [18], 0.783 in test [19] and 0.0953 in test [20]. For the same molecule, the z-score in test [8] was 1.2 (inactive); in test [12], -0.136 (inactive); in [13], 1.31 (inactive); in [14], 1.24 (inactive); in [16], 0.21 (inactive).
